Measured values from the supplement of paper PMC9897528.

test system: Scedosporium aurantiacum CBS 136046; assay: growth inhibition relative to DMSO control (OD600); higher = more antifungal activity, active = 80 or more; extreme values may be limits of the assay; conditions: 5 µM; 72 h; 37 °C
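Also: conidia screened in RPMI 1640 medium under 5% CO2, growth read by spectrophotometer, medium with 0.5% DMSO serving as the untreated reference.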

Structure (SMILES) | growth inhibition
CC(C)(C)NC(=O)[C@@H]1C[C@@H]2CCCC[C@@H]2CN1C[C@@H](O)[C@H](Cc1ccccc1)NC(=O)[C@H](CC(N)=O)NC(=O)c1ccc2ccccc2n1 | 15% (inactive)
NCc1ccc(S(N)(=O)=O)cc1 | 9.4% (inactive)
O=C(O)c1cc(-c2ccc(Br)cc2)nc2ccc(Cl)cc12 | 15.5% (inactive)
COCCn1cnc2c(O)nc(Nc3ccccc3)nc21 | 5.59% (inactive)
Nc1nc(-c2ccccc2)nc2[nH]nc(Nc3ccc(C(F)(F)F)cc3)c12 | 16.5% (inactive)
O=C(/C(=C/c1ccc(Cl)cc1Cl)n1ccnc1)c1ccc(Cl)cc1 | 59.4% (inactive)
NCC(=O)Nc1ccc(-n2nc(C(F)(F)F)cc2-c2ccc3c(ccc4ccccc43)c2)cc1 | 25.5% (inactive)
C[C@H](NC(CC(=O)c1ccccc1C(F)(F)F)C(=O)O)c1ccccc1 (stereo partly drawn) | 2.25% (inactive)
Clc1cc2nc(C3CCNCC3)n(Cc3ccc(CNCCc4c[nH]cn4)cc3)c2cc1Cl | 16.1% (inactive)
CSC[C@H]1CN(Cc2c[nH]c3c(N)ncnc23)C[C@@H]1O | 10.5% (inactive)
O=S(=O)(Nc1ccccc1)c1ccc(NC(=S)Nc2ccccc2)cc1 | 24.2% (inactive)
CCOC(=O)/C=C/[C@H](C[C@@H]1CCNC1=O)NC(=O)[C@@H](CC(=O)[C@@H](NC(=O)c1cc(C)on1)C(C)C)Cc1ccc(F)cc1 | 1.27% (inactive)
COC(=O)Nc1nc2c(C)cccc2[nH]1 | 0% (inactive)
Oc1cccc(C(Nc2nccs2)c2ccc3cccnc3c2O)c1 (stereo not drawn) | 5.56% (inactive)
COc1ccc2nc(-c3ccccc3)cc(O)c2c1 | 17.5% (inactive)
Cc1ccc(NC(=O)c2ccc(CN3CCN(C)CC3)cc2)cc1Nc1nccc(-c2cccnc2)n1 | 17.6% (inactive)
CC(C)(C)NC(=O)N[C@H](C(=O)N1C[C@H]2[C@@H]([C@H]1C(=O)NC(CC1CCC1)C(=O)C(N)=O)C2(C)C)C(C)(C)C (stereo partly drawn) | 10.8% (inactive)
CC(C)n1cnc2c(NCc3ccccc3)nc(NCc3ccccc3)nc21 | 39.6% (inactive)
O=C(O)C[C@H]1CC[C@H](c2ccc(-c3ccc(Nc4ccc(C(F)(F)F)nc4)cn3)cc2)CC1 | 12.5% (inactive)

Structure (SMILES) | growth inhibition
COc1ccc(C(C)(C)C)cc1NC(=O)C(=O)c1ccc(OCCN2CCOCC2)c2ccccc12 | 9.3% (inactive)
COC1CC2CCC(C)C(O)(O2)C(=O)C(=O)N2CCCCC2C(=O)OC(C(C)CC2CCC(OCCO)C(OC)C2)CC(=O)C(C)/C=C(\C)C(O)C(OC)C(=O)C(C)CC(C)/C=C/C=C/C=C/1C (stereo not drawn) | 10.9% (inactive)
CC(C)CCN1C(=O)C(C2=NS(=O)(=O)c3cc(NS(C)(=O)=O)ccc3N2)=C(O)[C@@H]2[C@H]3CC[C@H](C3)[C@@H]21 | 28.5% (inactive)
Fc1ccc2c(/C=C/c3cccnc3)c[nH]c2c1 | 5.3% (inactive)
O=C(O)/C=C/C=C/c1cccc(Oc2cc(Cl)cc(Cl)c2)c1 | 13.8% (inactive)
Cc1ccc(NC(=O)c2cc(Cl)ccc2O)cc1 | 4.62% (inactive)
CC#C[C@]1(O)CC[C@H]2[C@@H]3CCC4=CC(=O)CCC4=C3[C@@H](c3ccc(N(C)C)cc3)C[C@@]21C | 11.4% (inactive)
O=C(NC1CCCc2c1[nH]c1ccc(Cl)cc21)c1ccccn1 (stereo not drawn) | 15.1% (inactive)
Cc1nc2ccc(Cl)cc2c(-c2ccccc2)c1CC(=O)O | 14.2% (inactive)
C[C@H](NC(=O)C(=O)Nc1ccccc1C(C)(C)C)C(=O)N[C@@H](CC(=O)O)C(=O)COc1c(F)c(F)cc(F)c1F | 11.6% (inactive)
N#Cc1cc([N+](=O)[O-])ccc1Oc1ccccc1Cl | 20.3% (inactive)
CC(=O)N[C@H](C)C(=O)N[C@H](Cc1ccccc1)C(=O)O | 10.8% (inactive)
c1ccc(-c2nnc3c4ccccc4c(N4CCNCC4)nn23)cc1 | 23.6% (inactive)
CCN(CC)S(=O)(=O)c1ccc(Cl)c(C(=O)Nc2sc3c(c2C#N)CCCC3)c1 | 25.7% (inactive)
CC(C)(C)NC(=O)[C@@H]1CN(Cc2cnc3occc3c2)CCN1C[C@@H](O)C[C@@H](Cc1ccccc1)C(=O)N[C@H]1c2ccccc2C[C@H]1O | 1.85% (inactive)
CC(C)C(=O)N[C@H]1[C@H]([C@H](O)[C@H](O)CO)OC(C(=O)O)=C[C@@H]1N=[N+]=[N-] | 9.45% (inactive)
Cc1nc(-c2ccc(C3N(C)c4ccc(F)cc4C(=O)N3c3ccccc3)s2)cs1 (stereo not drawn) | 15% (inactive)
Cc1ccn2c(C(=O)NCc3ccccc3)c(C)nc2c1 | 34% (inactive)
C(=C\c1nc2ccccc2[nH]1)/c1ccc2c(c1)OCO2 | 17.1% (inactive)
